Source: the supplement of paper PMC3334620
The full ranking holds about 33,000 sequences; the median of “E-score (-0.5 to 0.5)” is about -0.021, and the highest 2% start at about 0.32. The list comes from a sample in which the highest values are over-represented; it also holds similar and randomly drawn sequences.

Biological target: T1, Zap1 (UniProt P47043)
T1 sequence: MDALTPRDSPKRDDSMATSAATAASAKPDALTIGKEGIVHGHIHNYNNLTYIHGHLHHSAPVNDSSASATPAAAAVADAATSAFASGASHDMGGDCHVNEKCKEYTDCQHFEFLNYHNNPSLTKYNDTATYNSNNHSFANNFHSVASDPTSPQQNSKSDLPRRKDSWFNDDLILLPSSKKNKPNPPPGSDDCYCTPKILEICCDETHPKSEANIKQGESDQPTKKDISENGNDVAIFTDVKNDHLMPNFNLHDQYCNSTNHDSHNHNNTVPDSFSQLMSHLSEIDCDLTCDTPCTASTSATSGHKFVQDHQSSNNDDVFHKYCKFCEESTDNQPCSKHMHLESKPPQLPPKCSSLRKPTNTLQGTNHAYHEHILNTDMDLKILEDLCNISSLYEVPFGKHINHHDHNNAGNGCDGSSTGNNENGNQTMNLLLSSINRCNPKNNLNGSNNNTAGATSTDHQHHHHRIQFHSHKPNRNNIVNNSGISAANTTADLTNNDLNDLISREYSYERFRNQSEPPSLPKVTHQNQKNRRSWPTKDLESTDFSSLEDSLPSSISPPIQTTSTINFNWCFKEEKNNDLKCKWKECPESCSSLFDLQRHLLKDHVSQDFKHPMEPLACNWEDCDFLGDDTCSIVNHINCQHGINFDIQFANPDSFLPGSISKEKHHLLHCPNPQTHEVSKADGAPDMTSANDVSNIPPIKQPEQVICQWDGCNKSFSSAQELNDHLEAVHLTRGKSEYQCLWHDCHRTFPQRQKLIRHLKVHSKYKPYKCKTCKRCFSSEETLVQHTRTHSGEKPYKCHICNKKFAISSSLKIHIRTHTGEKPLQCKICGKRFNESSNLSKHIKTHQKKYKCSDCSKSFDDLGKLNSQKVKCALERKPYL
Assay: PBM E-score (8-mer binding enrichment) (E-score (-0.5 to 0.5)); higher = stronger / more preferred TF binding
Settings: protein concentration: 200 nM; construct: GST-full length
Method: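 Universal 'all 10-mer' protein binding microarrays (Agilent AMADID 015681) probed with GST-tagged S. cerevisiae TFs (full-length or DBD) made by in vitro transcription/translation (PURExpress), about 100-200 nM. Bound TF was detected with fluorescent anti-GST. Each ungapped 8-mer (which stands for itself and its reverse complement) is scored by the PBM enrichment score (E-score), a modified Wilcoxon-Mann-Whitney statistic from -0.5 to +0.5, computed with the Universal PBM Analysis Suite. Scale: above 0.35 generally sequence-specific binding.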

Sequence	PBM E-score
CCTACCTC	0.125
GAAAGCGC	-0.115
GTACCCGA	0.184
CAACTAAC	0.21
ACGGGTCG	0.116
TCGGGTCA	0.233
AGCCCAAC	-0.0986
ATGAGAGA	-0.0163
GACTGTAC	-0.147
GTAACCTA	0.458
ACGAGAGT	-0.197
GGTCACAA	0.393
CTTACAAA	0.0824
ATATGATA	0.348
AAAGGTCA	0.449
CAGGTACG	0.0402
CTTAACGA	-0.00709
ACCCTCAG	0.325
CTAGTTAA	0.144
AAAAGGTT	0.444
CGGGACAA	-0.0695
GCCGCACC	0.0244
CTCACGAG	0.0376
AGTAACTG	-0.154
ATCCTAAT	0.0542

Sequence	PBM E-score
GCGCATGA	-0.185
AAAGGGGA	-0.127
ATAACCGA	0.349
ACCAGCGG	0.0819
AACCTATA	0.374
AGGTCTCC	0.00142
AGGGTCAA	0.416
CCAAGATC	-0.0112
CCCCGGTA	0.153
CATAACTA	0.18
CATGACCC	0.38
GTAGGTAA	0.199
GCAGGCTA	-0.25
CCTCGACC	-0.056
GCTTAACA	-0.0361
AGGCCCAA	-0.0071
ACGCTTGA	0.0154
ACTATGAT	-0.00467
CGTCATGA	0.0742
AAACGGAA	0.127
AGAAGTAC	-0.115
CGGCTGAC	-0.193
TCTCTTCA	-0.139
TATCCGGA	0.0937
CCTAGGCC	-0.0276

Sequence	PBM E-score
CACAGTTC	-0.0558
CATAACCA	0.462
CGGTTATC	0.424
ACCCCGAA	0.384
CACCTCGG	0.0517
CAGGGTAC	0.437
GTGGTTTA	0.213
ATCCCTTA	0.0364
AAGTACCG	0.134
ACGGTTGG	-0.0119
CTCCACGC	-0.241
ACACCTAA	0.0902
CTATATAA	0.24
AGACAACC	0.31
ACAACTAT	0.204
AAAAACCC	0.196
AGCCAAGC	-0.307
GGGTAATA	0.348
CGAGGTTC	0.22
TGAACACA	0.0543
CCGCAACC	0.34
CCCCCTAA	-0.277
CGAATGAG	-0.106
TCACAGAA	-0.00307
CAAGGTCA	0.386

Sequence	PBM E-score
GCATAGGA	-0.135
AGATGCGG	0.0772
CGATAACA	0.131
AATGGTTG	0.254
ACAGATCT	-0.0411
CGGTGACA	0.193
GCTGGTGA	0.0777
CCGGTACC	0.414
GAATGGAC	0.0207
AAGTACCT	0.213
CCTGCAAG	-0.043
TACTGGGA	0.0284
GCCCTAAC	0.111
CAAGACTC	-0.0977
ATTAACAG	-0.102
AAGGTCCT	0.123
GTGAGTGA	-0.147
GCTTACCA	0.0792
ACTACCTC	0.356
CACCATTA	0.037
CATCAGCG	-0.182
GGGTTTAC	0.316
GTGGATGA	0.014
AGGGTCAG	0.24
AGGTAAGA	0.125

Sequence	PBM E-score
ACCCACAC	0.225
ATCCCTAG	0.0856
CAGGGTCC	0.14
GTCCTCTA	-0.0992
AAAGGTGG	0.158
CAGGTTCC	0.0995
GTTATAAC	0.401
AGTGGTTG	0.312
AAGCACGT	-0.3
GTCCCTTA	0.0953
ATCCCCTA	0.0194
AGCAATGC	-0.0926
ACATAACC	0.454
CGGTTATA	0.405
ACCGTAAT	0.0558
GATGGGCC	-0.145
AAAGGGTG	0.247
CACTACCA	0.22
GGTTATAA	0.471
CGATCCAC	0.00013
AAGTAACG	0.052
ACCGCAAG	0.153
GGAACCCA	0.171
CCCACCCA	0.323
CAGGTAAC	0.254

Sequence	PBM E-score
GCTTCAAC	0.00654
CTCTGCAG	-0.126
ACCCAAAA	0.345
CAGTAACC	0.44
GAACCATA	0.206
ACCCTCCG	0.228
AAGTACGC	-0.152
ACAGGGTC	0.315
AGTTAAAC	0.0887
CACCTCTG	-0.0642
ATGTAACA	0.153
TACCAAAA	0.161
CCACAACC	0.411
CATTCTAG	-0.0521
AATAACGG	0.169
AGGGTGAG	-0.118
ACAAAAAA	0.317
GCAACCCA	0.294
GACAACCC	0.35
CCAGAAGA	-0.0769
CGGTAATA	0.219
ACTCTTGA	-0.00751
GCTAACCC	0.32
CGCCGCGC	-0.0986
GAGTTTAA	0.121

Sequence	PBM E-score
ACATCTGG	0.0376
TACCCCCA	0.054
GGTGAACA	-0.231
ACGATGGG	-0.169
AGCAACAG	-0.195
ACCCCTGC	0.167
CGCTCACG	-0.0384
ACCTATAA	0.188
TCTAACCA	0.231
CACCCTCC	0.326
AGGGGTAC	0.398
GGTTGTGA	0.374
GTTGCCGA	-0.0812
GATCAGAA	-0.106
CACCACCC	0.186
GGAGTTAC	0.137
ACGGCTCC	-0.198
CCTAGCAA	0.0808
ATGGTGAA	-0.0722
GAGGGTGA	0.126
TGCTCGAA	-0.0246
ACAACCGT	0.0867
AAAGGGTC	0.363
TCAGTGGA	-0.041
TAAAGGGA	0.145
